{
  "source": "PubChem BioAssay (Tox21)",
  "note": "Inconclusive results are not listed. A number with no mark means an inactive call. Unless noted, calls follow the shape of the dose curve; as a rule, active = well fitted cell-killing curve with a large enough effect in the repeat runs (not every such curve was filed as active); inconclusive = weak or mixed curves, or effect the other way; inactive = no such curve, though single readings can be large or run the other way. % is scaled to controls: 0 for no effect and ±100 for the full control effect.",
  "data": [
    {"assay": "qHTS assay to identify small molecule antagonists of the estrogen related receptor signaling pathway with the pleiotropic PPARgamma coactivator (PGC) from Tox21 10K library - cell viability counter screen (AID 1224840); also: nearly all actives have a fitted effect of over 40% in size", "conditions": "PGC/ERR reporter cells viability, CellTiter-Fluor, 17.5 h; series mostly up to 92.4 µM; viability change, negative = cytotoxic: at the top concentration", "method_in_brief": "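Here the PGC/ERR cells serve as a cytotoxicity control: they are exposed to compounds for 17.5 hours at 37 C, and live-cell signal is quantified using CellTiter-Fluor fluorescence.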", "values": [
      {"smiles": "CC(C)(C)c1ccc(-c2ccc(C(C)(C)C)cc2)cc1", "viability change, negative = cytotoxic": "3.87%"},
      {"smiles": "c1ccc2sc(SN3CCOCC3)nc2c1", "viability change, negative = cytotoxic": "9.96% [at 42.5 µM]"},
      {"smiles": "CCOC(=O)COc1cc(-n2ncc(C(F)(F)F)c(C)c2=O)c(F)cc1Cl", "viability change, negative = cytotoxic": "1.33%"},
      {"smiles": "CCN[C@H]1C[C@H](C)S(=O)(=O)c2sc(S(N)(=O)=O)cc21", "viability change, negative = cytotoxic": "-0.0318% [at 42.5 µM]"},
      {"smiles": "CCOC(=O)C(=O)CCCCCCl", "viability change, negative = cytotoxic": "0.815% [at 42.5 µM]"},
      {"smiles": "CCN1CCOCC1", "viability change, negative = cytotoxic": "0.143%"},
      {"smiles": "Cc1c(N)c(=O)n(-c2ccccc2)n1C", "viability change, negative = cytotoxic": "-1.28% [at 42.5 µM]"},
      {"smiles": "Nc1ccncc1N", "viability change, negative = cytotoxic": "-0.205% [at 42.5 µM]"},
      {"smiles": "C[N+](C)(CCOc1ccccc1)Cc1cccs1", "viability change, negative = cytotoxic": "11.4% [at 42.5 µM]"},
      {"smiles": "OCCCCCO", "viability change, negative = cytotoxic": "-0.719%"}
    ]},
    {"assay": "qHTS assay to identify small molecule antagonists of the estrogen related receptor signaling pathway with the pleiotropic PPARgamma coactivator (PGC) from Tox21 10K library (AID 1224841; call rule not given here; also: actives are mostly falling curves and most rising ones were filed inactive; nearly all actives have a fitted effect of over 50% in size)", "conditions": "PGC/ERR reporter cell line, ONE-Glo luciferase, 18 h; series mostly up to 92.4 µM; activity, negative = inhibition: at the top concentration", "method_in_brief": "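Each well held 2,000 PGC/ERR cells, pre-incubated six hours (37 C, 5% CO2). Test substances in DMSO were added by pin tool and left for 18 h at 37 C before luciferase detection by One-Glo.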", "values": [
      {"smiles": "CC(C)(N)C#N", "activity, negative = inhibition": "15.5%"},
      {"smiles": "CO/N=C(\\C(=O)N[C@@H]1C(=O)N2C(C(=O)O)=C(CSc3nc(=O)c(O)nn3C)CS[C@H]12)c1csc(N)n1", "activity, negative = inhibition": "12.4% [at 42.5 µM]"},
      {"smiles": "O=S(=O)(O)c1cccc2ccccc12", "activity, negative = inhibition": "2.13%"},
      {"smiles": "CC(=O)OCC(=O)[C@@]1(O)[C@H](C)C[C@H]2[C@@H]3CCC4=CC(=O)C=C[C@]4(C)[C@@]3(F)[C@@H](O)C[C@@]21C", "activity, negative = inhibition": "8.75% [at 42.5 µM]"},
      {"smiles": "O=C(CO)[C@@H](O)[C@H](O)[C@@H](O)CO", "activity, negative = inhibition": "8.63% [at 42.5 µM]"},
      {"smiles": "Cc1ccc(C(=O)Nc2ccc(S(=O)(=O)O)c3cc(S(=O)(=O)O)cc(S(=O)(=O)O)c23)cc1NC(=O)c1cccc(NC(=O)Nc2cccc(C(=O)Nc3cc(C(=O)Nc4ccc(S(=O)(=O)O)c5cc(S(=O)(=O)O)cc(S(=O)(=O)O)c45)ccc3C)c2)c1", "activity, negative = inhibition": "1.7% [at 42.5 µM]"},
      {"smiles": "CC(=O)c1ccccc1[N+](=O)[O-]", "activity, negative = inhibition": "-0.807%"},
      {"smiles": "CC(C)(C)c1ccc(-c2ccc(C(C)(C)C)cc2)cc1", "activity, negative = inhibition": "10.1%"},
      {"smiles": "c1ccc2sc(SN3CCOCC3)nc2c1", "activity, negative = inhibition": "33.3% [at 42.5 µM]"},
      {"smiles": "OCCCCCO", "activity, negative = inhibition": "0.408%"}
    ]}
  ]
}
